# In the library only some 19% were active in any assay of this set; here they are far more common.
# KB-V1 cytotox: kills drug-selected multidrug resistant KB-V1 cells; KB-V1 MDR cells viability, CellTiter-Glo, 72 h; AID 1347076; Potency, µM (series often up to 46.1 µM), hits mostly cytotoxic; hit rate 3.4% among 400,000; also: nearly all actives have a fitted effect of over 60% in size
#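 Potencies derive from concentration-effect curves fitted to normalized luminescence (CellTiter-Glo) of KB-V1 cells treated for 72 h at 37 degrees C in phenol-red-free DMEM containing 10% FBS.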
# HT1080 IDH1KD tx: toxicity to HT-1080 IDH1 knockdown cells (counter line). Potency, µM (titrated, usually from 46.1 µM), actives largely listed as cytotoxic. hit rate 2% among 360,000. AID 686971. HT-1080 IDH1 knockdown viability, ATP luminescence, 48 h
#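 IDH1KD HT-1080 cells, 750/well, RPMI + 5% FBS; compound pinned after 2 h settling; 48 h, 37 °C; CellTiter-Glo luminescence; % activity normalised to DMSO and no-cell wells; curves fitted, classed by r2 and efficacy.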
# TDP1 cell CPT: DT40-hTDP1 cell growth loss with CPT; chicken DT40 Tdp1-/-;hTDP1 cells + 20 nM CPT, ATP luminescence, 48 h; Potency, µM (top dose mostly 46.2 µM), usual class: inhibitors; hit rate 12% among 420,000; AID 686979; also: nearly all actives have a fitted effect of over 55% in size
#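 Chicken DT40 Tdp1-/- cells complemented with human TDP1, 400 cells/well, exposed to compounds plus 20 nM camptothecin for at least 48 h at 37 C; viability read as ATP content by CellTiter-Glo luminescence.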
# KB-3-1 cytotox: KB-3-1 parental cell cytotoxicity; KB-3-1 viability, CellTiter-Glo ATP luminescence, 72 h; Potency, µM (series often up to 46.1 µM), hits mostly cytotoxic; hit rate 1.4% among 400,000; also: nearly all actives have a fitted effect of over 60% in size
#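 Parental KB-3-1 viability, qHTS format: 72 h compound exposure, 37 °C; CellTiter-Glo; media-only wells and DMSO plates as controls; concentration-effect fits on corrected data.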
# DT40 TDP1 no CPT: qHTS for Inhibitors of human tyrosyl-DNA phosphodiesterase 1 (TDP1): qHTS in cells in absence of CPT. Potency, µM (doses to about 46.2 µM), usual class: inhibitors. AID 686978, 2013. hit rate 15% among 420,000. DT40 Tdp1-/- hTDP1 cells, no CPT, ATP luminescence, 48 h; also: nearly all actives have a fitted effect of over 55% in size
#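 Growth kinetics read by CellTiter-Glo luminescence after ≥48 hr at 37 °C. Cells: DT40 Tdp1-/- stably carrying human TDP1, 400 per well, compound exposure in the absence of CPT (DMSO vehicle).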
# HT1080-NT tox: kills 2HG-producing HT-1080-NT fibrosarcoma cells | HT-1080-NT fibrosarcoma viability, CellTiter-Glo ATP luminescence, 48 h | Potency, µM (titrated, usually from 46.1 µM), actives largely listed as cytotoxic | hit rate 1.6% among 360,000;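 also: NT is the 2HG producing partner of a matched IDH1 knockdown line; nearly all actives have a fitted effect of over 55% in size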
#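 Toxicity toward the 2HG-producing NT line was scored as %Activity, normalised to DMSO and no-cell wells, from CellTiter-Glo luminescence after 48 hours' treatment.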
# Hits are given with their value; - = inactive; ? = inconclusive; . = not tested or not shown; [ ] = dose if it differs, or a comment. Calls follow the shape of the dose curve; as a rule, active = well fitted curve in the direction sought with a large enough effect; inconclusive = small, poorly fitted or top-dose-only effect, or another doubt; inactive = no such curve, though single readings can be large; an effect the other way counts as inactive or inconclusive.
SMILES,KB-V1 cytotox,HT1080 IDH1KD tx,TDP1 cell CPT,KB-3-1 cytotox,DT40 TDP1 no CPT,HT1080-NT tox
Cn1c(=O)c2c(ncn2CC(=O)OCC(=O)NCc2ccc(F)cc2)n(C)c1=O,-,-,-,-,?,-
CCOC(=O)c1c(C)oc2ncnc(Nc3ccc(OC)c(OC)c3)c12,-,.,?,-,?,.
CCN(CC)S(=O)(=O)c1ccc(C(=O)NCCSc2c(-c3ccc(F)cc3)[nH]c3ccccc23)cc1,-,.,8.2µM,?,6.51µM,.
CCOc1cccc(C(=O)N(Cc2ccc(F)cc2)C2CCS(=O)(=O)C2)c1 (stereo unspecified),-,-,-,-,-,-
O=C(Nc1cc(Cl)cc(Cl)c1)c1cc(S(=O)(=O)N2CCc3ccccc3C2)ccc1F,-,.,?,-,?,.
COc1cc(Cl)c(C)cc1NC(=O)c1ccc2c(Cl)c3c(nc2c1)CCC3,-,.,-,-,-,.
Cc1ccc(C)c(C(O)c2ncc(-c3ccc4ccccc4c3)[nH]2)c1 (stereo unspecified),-,-,18µM,-,?,-
CC(=O)N1c2nc(C(C)C)nn2C2(CCCCC2)[C@@H]2CCCC[C@@H]21,-,.,4.11µM,-,1.84µM,.
COc1ccc(NC(=O)c2cc(C(C)=O)n3ccccc23)cc1,-,.,-,-,?,.
COc1ccc(/C=C/C(=O)OC2CCCCC2CN(C)C)cc1 (stereo unspecified),-,-,-,-,-,-
O=c1c2ccccc2c(C=Nc2cccc(O)c2)c(O)n1-c1ccc2c(c1)OCO2,-,-,6.5µM,?,12µM,-
CCOc1ccccc1NC(=O)C1CCN(S(=O)(=O)c2ccccc2)CC1,?,.,-,-,-,.
Cc1cc(Cl)ccc1OC(C)C(=O)N1CCCN(C(=O)C(C)Oc2ccc(Cl)cc2C)CC1 (stereo unspecified),?,21µM,21µM,13µM,21µM,18µM
C/C=C/c1ccc2c(c1)O[C@@H](CN(C)C(=O)c1ccc(F)cc1)[C@@H](C)CN([C@H](C)CO)S2(=O)=O,-,-,?,-,?,-
Cc1ccc(-n2nc(C)c3nc(CCC(=O)Nc4cccc(C)c4C)c(=O)n(C)c32)cc1,-,.,-,-,-,.
CC(=O)N1CCc2c(sc3c2c(=O)n(-c2cc(Cl)ccc2C)c(=O)n3C)C1,?,.,-,?,-,.
CCCS(=O)(=O)c1c(S(=O)(=O)CCC)c2c(N)cccn2c1C(=O)c1ccc(OC)cc1,-,-,-,-,-,-
CCN(C[C@H]1N[C@@](Cc2ccccc2)(C(=O)OC)[C@H]2C(=O)N(Cc3ccccc3)C(=O)[C@@H]12)C(=O)NC(C)C,-,-,?,-,?,-
COc1ccccc1NC(=O)Cn1nnc(-c2ccccc2NC(=O)c2cccs2)n1,-,-,?,-,21µM,-
Cc1ccccc1Cn1c(SCc2ccc(C(=O)NCc3cccs3)cc2)nc2ccncc21,-,.,21µM,-,18µM,.
CCc1nc(N2CCN(S(=O)(=O)c3ccc(Br)cc3)CC2)c2c(C)c(C)sc2n1,?,-[9.24 µM],?,-,23µM,-
COc1cc(Cl)c(NC(=O)CN2C(=O)c3cccnc3Sc3ccccc32)c(OC)c1,.,.,-,.,?,.
Cc1ccccc1OCC(=O)Nc1ccc(S(=O)(=O)N(Cc2ccccc2)c2ccccc2)cc1,-,.,?,-,5.8µM,.
COC(=O)c1c(-c2ccc(Cl)cc2)noc1N1CCN(c2ccccc2OC)CC1,-,.,?,-,?,.
CCCCCCCCN1C(=O)[C@H](CC(=O)NCc2ccc(C)o2)C[C@@]2(C(=O)OCC)CCC=C12,?,?,?,-,16.4µM,?
SMILES,KB-V1 cytotox,HT1080 IDH1KD tx,TDP1 cell CPT,KB-3-1 cytotox,DT40 TDP1 no CPT,HT1080-NT tox
Cc1ccccc1NC(=O)CSc1nc2n(n1)CCCCC2,-,-,-,-,-,-
O=C(NCC1Cc2cccc(-c3cncnc3)c2O1)C1CC1 (stereo unspecified),.,.,-[9.04 µM],.,-,.
COc1ccc(Cc2nnc(NC(=O)c3cccs3)s2)cc1OC,?,-,-,?,-,-
Cc1cccc(NC(=O)Nc2cccs2)c1C,.,.,26µM,.,?,.
O=C(CCCOc1ccccc1)N1CCN(C(=O)c2ccco2)CC1,?,-,-,-,-,-
O=C1CN(C(=O)c2ccc(Cl)c([N+](=O)[O-])c2)c2ccccc2N1,-,-,-,-,-,-
Cc1ccc(OCc2ccc(C(=O)Nc3cc(C)on3)o2)c([N+](=O)[O-])c1,-,?,?,-,-,?
COc1cc(/C=N/Nc2nc(Nc3ccccc3)nc(-n3nc(C)cc3C)n2)cc(OC)c1OC,7.31µM,14.6µM,23.1µM,?,18.4µM,?
CCCc1c(-c2ccc(F)cc2F)ncn1Cc1cccc(-c2ccccc2)c1,?,?,5.17µM,?,4.11µM,?
Cc1cc(NC(=O)Cn2nnc3sc4c(c3c2=O)CCC(C(C)(C)C)C4)no1 (stereo unspecified),-,?,11µM,?,?,?
FC(F)(F)c1cc(CCN2CCNC[C@@H]2CC2CCCCC2)cc(C(F)(F)F)c1,-,?,23µM,-,?,?
Cc1ccc(S(=O)(=O)NNC(=O)c2ccc(C(=O)N(c3ccccc3)c3ccccc3)cc2)cc1,-,.,16µM,-,11µM,.
CCN(Cc1ccc(Br)s1)C(=O)CSc1nnc(C2CC2)n1C1CC1,?,-,-,-,-,-
CC(C)C[C@@H](CN1CCC[C@@H]1CN1C(=O)C(=O)NC[C@@H]1Cc1ccccc1)N1C[C@H](Cc2ccccc2)N(CC2CCCCC2)C(=O)C1=O,?,-,?,?,16µM,-
CC(C)(C)c1ccc(C(=O)NC(=S)NNC(=O)COc2ccccc2)cc1,-,?,13µM,?,16µM,?
CCCC(=O)N1CCN(c2nc(CC(C)C)c3c(c2C#N)CCC3)CC1,?,-,?,?,23µM,-
CCC1=Nc2cc(C(=O)NCc3ccc(C)cc3)ccc2Sc2ccc(C)cc21,.,.,7.3µM,.,8.2µM,.
COc1ccc(C(=O)N/C=C/n2cnc3cc(C(F)(F)F)ccc32)cc1,-,-,-,-,-,-
CCOc1ccc2nc(N3CCCC(C(=O)NCc4ccccc4OC)C3)sc2c1 (stereo unspecified),-,.,?,-,23.1µM,.
CCOC(=O)c1c(C)[nH]c(C(=O)CSc2nnc(-c3cccs3)n2Cc2ccccc2)c1C,2.3µM,?,?,-,?,-
CC1(C(=O)NS(=O)(=O)c2ccc(F)cc2F)CCN1C(=O)Cc1cc(F)ccc1F (stereo unspecified),-,-,-,-,-,-
Nc1ccc2oc(-c3ccccc3Cl)cc(=O)c2c1O,?,-,?,7.3µM,?,-
C=CCn1c(SCc2ccc(C#N)cc2)nnc1-c1ccccc1,9.2µM,-,-,-,-,-
CN(C)c1ccc(-c2[nH][nH]c(=O)c2NC(=O)c2ccccn2)cc1,-,21µM,?,-,?,?

# Assay outcomes: PubChem BioAssay, National Center for Advancing Translational Sciences (NCATS)
